Data: PubChem BioAssay AID602332 (National Center for Advancing Translational Sciences (NCATS), 2012)
Values joined by “and” are separate entries in the source; they are usually repeats but may differ in a detail not shown here. Equal entries are not always repeated. In all, about 420,000 compounds went through this assay and about 75 (0.02%) were called active. The call rests on the fitted dose curve; in most records, active means well fitted activation curve with a large enough effect; inconclusive means small, poorly fitted or top-dose-only effect; inactive means no such curve, though single readings can be large or run the other way. This excerpt belongs to a sample that is enriched for actives. Some structures have more than one record in an assay (separate samples or runs), and their calls can disagree.

Test: qHTS for Inducers of the Endoplasmic Reticulum Stress Response (ERSR) in Human Glioma: qHTS; further: nearly all actives have a fitted effect of over 35% in size; on activation: % of control where 0% means no effect
Conditions: U87-MG GRP78 promoter luciferase reporter, 16 h; activation: hits give high values
Excerpt: Primary protein unfolding takes place for many diseases, including diabetes and hypoxia, , and triggers a reaction in the cells called ER stress response (ERSR). ). ERSR is designed as a repair mechanism, but ultimately leads to cell death via apoptosis if conditions triggering protein unfolding persist (1). The molecular clue to ERSR activation is the enhancement of the expression of key molecular chaperones, including the glucose regulated protein (GRP) 78. GRP78 is the main sensor for protein folding and the main actuator of the ERSR.
In a collaboration between the Southern Research Institute and the NIH Chemical Genomics Center, a cell based screen was developed that reliably uses GRP78 as a sensor to identify small molecules as inducers of ERSR. In resting conditions, GRP78 binds proteins and acts as a natural repressor. Once unfolded proteins are present in the ER, GRP78 releases some of the repressors and binds to the unfolded proteins. The release of the repressors executes the ERSR program. Using a human glioma cell line in a miniaturized, luminescent format, a high-throughput screen was developed to identify actuators of the ERSR.
(1) Soboloff, J. and S. A. Berger (2002). "Sustained ER Ca2+ depletion suppresses protein synthesis and induces activation-enhanced cell death in mast cells." J Biol Chem 277(16): 13812-20.
NIH Chemical Genomics Center [NCGC]
NIH Molecular Libraries Probe Centers Network [MLPCN]
Assay Submitter (PI): Maurizio Grimaldi, Southern Research Institute
Stable transfected human glioma cell line, U87-MG, are dispensed at density 1000 cells/well into Greiner white solid bottom 1536-well assay plates. Compounds are transferred via Kalypsys pin tool equipped with 1536-pin array (10nl slotted pins, V&P Scientific, San Diego, CA). The assay plates will be incubated for 16 hours and developed by adding appropriate quantities of the Promega Bright Glo reagent. The plates will be incubated at room temperature for 10 minutes prior to being transferred into a ViewLux high-throughput CCD imager (PerkinElmer), wherein end-point measurements of luminescence are acquired.
Potency means the concentration at half of the fitted maximal effect.

activation, inactive:
CC(O)(COc1ccccc1)c1ccc2c(c1)CN(Cc1cn[nH]c1-c1ccc(F)cc1)CCO2 (stereo not given) -3.22%
O=S(O)S(=O)(=O)O -8.27%
C=C1C(=O)C23C(O)C1CCC2[C@]12COC3(O)C(O)C1C(C)(C)CC[C@H]2O (stereo not given in full) -12.5%
Cc1ccc(-c2ccc(C(=O)N3CCc4nnc(CNC(=O)c5ccccc5)n4CC3)cc2)cc1 -3.28%
CO[C@@H]1COC(=O)C/C=C\[C@H](C)[C@@H](NS(=O)(=O)c2ccc(C)cc2)COC(=O)C/C=C\[C@@H]1C -3.94% and -2.29%
CCC1(C2CCN(C(=O)c3cccc(F)c3F)CC2)NC(=O)N(CCc2scnc2C)C1=O (stereo not given) -1.9%
CN(C)C(=O)[C@@H]1C[C@@H](Sc2nc3ccccc3[nH]2)CN1Cc1ccc(Cl)cc1 -3.23%
CC[C@H](C)[C@H](NC(=O)[C@H](Cc1cnc[nH]1)NC(=O)[C@@H](N)CCC(=O)O)C(=O)N1CCC[C@H]1C(=O)N[C@@H](C)C(=O)O -2.54%
Cc1ccc(Cn2cnc3c(cnn3C(C)(C)C)c2=O)c(F)c1 -6.82%
O=C1OC(C(O)CO)C(O)=C1O (stereo not given) -2.25%
COc1ccccc1-c1ccnc(-n2ncc(C(=O)NCCCN3CCOCC3)c2C)n1 -5.22%
CCCC(=O)O[C@]1(C(=O)COC(=O)CC)CC[C@@H]2[C@@H]3CCC4=CC(=O)CC[C@]4(C)[C@H]3[C@@H](O)C[C@@]21C -2.74%
CC[C@H](C)[C@H](NC(=O)[C@H](Cc1ccc(O)cc1)NC(=O)[C@@H](NC(=O)[C@H](CCCN=C(N)N)NC(=O)[C@@H](N)CC(=O)O)C(C)C)C(=O)N[C@@H](Cc1cnc[nH]1)C(=O)N1CCC[C@H]1C(=O)N[C@@H](Cc1ccccc1)C(=O)O -0.592%
Cc1cc(C(=O)NCC2Cc3cccc(-c4cncnc4)c3O2)c(C)o1 (stereo not given) -0.609%
Cc1ccc(C(=O)Nc2cccc(-c3nc(CNC(=O)c4ccccc4-n4cccn4)c(C)o3)c2)s1 -4.42%
COc1cc(=O)n2c(c1C(=O)N(C)Cc1nccs1)CCN(Cc1ccc(Cl)cc1)CC2 -5.15%
CN(C)c1ccc(CN2CCOc3ccc(CN4CCC(O)(c5cccnc5)CC4)cc3C2)cc1 -1.82%
O=c1c(O)c(-c2ccc(O)cc2)oc2ccccc12 -1.19%
CNCCCOc1cc2nc(N3CCCN(C)CC3)nc(NC3CCN(C)CC3)c2cc1OC -4.57%
CC(C)[C@@H](OCc1ccccc1)[C@H](C)/C=N\OC[C@@H](C)[C@H](OCc1ccccc1)C(C)C -2.4%
CCCN(CC)[C@@H](CC)C(=O)Nc1c(C)cccc1C -4.31%
O=C(NCC1Cc2cc(F)cc(-c3cnccn3)c2O1)C1COc2ccccc2O1 (stereo not given) -2.7%
O=C1NC(CC(=O)N2CCC(n3c(C4CCC4)nc4cccnc43)CC2)c2ccccc21 (stereo not given) -7.83%
COC(=O)C1=C(C)N(Cc2ccccc2)C2=C3C(=O)N(c4ccccc4)C(=O)C3[C@@](O)(C(=O)OC)C(=O)N2C1c1ccccc1 (stereo not given in full) -1.87% and -3.39%
C[C@]12CC[C@@H]3C(=CCc4cc(O)ccc43)[C@@H]1CCC2=O 2.61%
COC(=O)[C@@H]1CC[C@H](C)[C@@H](c2ccc(C)cc2)N1C(=O)c1ccc(/C=N\O[C@@H](C)c2cn([C@H](CO)Cc3ccccc3)nn2)cc1 -4.74% and -2.82%
O=C1CCN(Cc2ccc(-c3ccccc3)cc2)CCN1Cc1ccccn1 2.1%
COc1cc(=O)n2c(c1C(=O)NC(C)c1ccco1)CCN(Cc1cc(C)cc(C)c1)CC2 (stereo not given) -3.17%
CO[C@@]12[C@@H](COC(N)=O)C3=C(C(=O)C(C)=C(N)C3=O)N1C[C@@H]1N[C@@H]12 -2.04%
C[C@@H]1CN(Cc2ccc3c(c2)CN(Cc2ccc(Oc4ncccn4)cc2)CCO3)C[C@H](C)O1 -2.33%
COc1ccc(CN(C)CCn2cc(C(=O)N3CCSCC3)nn2)cc1C -2.77%
COc1ccc(-n2c(CNC(=O)c3cc(C(F)(F)F)ccc3Cl)nnc2SC)cc1 -6.93%
CCS(=O)(=O)Nc1cc(C(=O)N2C[C@@H](C)O[C@@H](C)C2)c2c(c1)nc(-c1ccccc1)n2C -5.69%
COc1cc(=O)n2c(c1C(=O)NCc1ccco1)CCN(Cc1ccccc1)CC2 -4.45%
COCc1c(C(=O)NC2CCCCC2)cnn1-c1nccc(-c2ccccc2OC)n1 0.854%
O=c1cc(-c2ccc(O)cc2)oc2c([C@@H]3O[C@H](CO)[C@@H](O)[C@H](O)[C@H]3O)c(O)cc(O)c12 -0.663%
CC(=O)/C(C)=N\O -3.3%
O=C(NCCN1CCOCC1)c1cnn(-c2nccc(-c3cccs3)n2)c1C1CC1 -4.37%
O=C1c2c(O)cccc2[C@@H]([C@@H]2O[C@H](CO)[C@@H](O)[C@H](O)[C@H]2O)c2cc(CO)cc(O)c21 -3.93%
COc1ccccc1C(=O)N[C@@H]1c2ccccc2C2(CCN(Cc3nc(C(C)C)cs3)CC2)[C@H]1O -7.22%
COC(=O)c1ccccc1-c1cc(C)cc2c1OC(CNC(=O)C1CCOC1)C2 (stereo not given) -1.81%
CC(C)(C)c1ccc(C(=O)C[N+]2(C)CCCc3ccccc32)cc1 (stereo not given) -4.17%
Cc1nc2cc(NC(=O)[C@@H]3C[C@@H](Sc4ccccn4)CN3Cc3ccccc3C)ccc2s1 -3.4%
COc1ccc(/C=C/NC(=O)Cc2ccc(OC)c(OC)c2)cc1 0.885% and -3.87%
CC(C)c1cc(C(=O)N2CCOc3ccc(CN4CCC(Oc5cccnc5)CC4)cc3C2)n[nH]1 -4.01%
Cc1cc(C)cc(CN2CCc3nnc(C(NS(C)(=O)=O)C(C)C)n3CC2)c1 (stereo not given) -4.09%
CCC1CN(CCNC(=O)c2ccsc2)Cc2cc(OC)ccc2O1 (stereo not given) -2.11%
N#C/C(=C\c1ccc(O)c(O)c1)C(=O)NCc1ccccc1 7.31% and 13.4% and 3.72%
Cc1cccc(CNC(=O)c2cnn(-c3nccc(-c4ccccc4F)n3)c2C2CC2)n1 -2.43%
N#C/C(=C\c1ccc(O)c(O)c1)C(N)=O -0.645% and -1.72%
CCCCc1nn(-c2ccccc2C(F)(F)F)c(=O)n1Cc1ccc(-c2ccccc2S(=O)(=O)NC(=O)c2sccc2C)cc1 -2.91%
Fc1ccc(Cl)cc1-c1nc(Nc2ccncc2)c2nccnc2n1 -1.14%
Cc1cc(C)cc(C#CC2C=CC(Oc3ccc(C4CCCC4)cc3)C(CO)O2)c1 (stereo not given) -1.34%
COc1ccccc1C1CN(Cc2ccccc2O)Cc2ccccc2O1 (stereo not given) -2.43%
CN(C)c1ccc(/C=C/C=C/c2ccnc3ccccc23)cc1 -3.58%
O=C(c1cn(CC2CCCN(Cc3cc4ccccc4s3)C2)nn1)N1CCCC1 (stereo not given) -4.62%
CCOC(OCC)OCC 3.31%
COc1ccccc1C(=O)N[C@@H]1c2ccccc2C2(CCN(C(=O)c3csnn3)CC2)[C@H]1OC 0.874%
CO/N=C(\C(=O)N[C@@H]1C(=O)N2C(C(=O)O)=C(Cn3nnc(C)n3)CS[C@H]12)c1csc(N)n1 -1.86%
C[C@@H]1O[C@@H](OC[C@H]2O[C@@H](Oc3cc(O)c4c(c3)O[C@H](c3ccc(O)c(O)c3)CC4=O)[C@H](O)[C@@H](O)[C@@H]2O)[C@H](O)[C@H](O)[C@H]1O -3.44%
O=C(O)c1ccc(/C=C2/SC(=S)N(c3cccc(C(F)(F)F)c3)C2=O)cc1 2.71%
CN1CCc2nc(-c3ccccc3)c(-c3ccccc3)cc2C1 -5.76%
c1ccc(CN2CCN(Cc3ccc4c(c3)CN(Cc3c[nH]c5ccccc35)CCO4)CC2)nc1 -3.67%
C=C1C(=CC=C2CCC[C@]3(C)[C@@H]([C@H](C)C=C[C@H](C)C(C)C)CC[C@@H]23)C[C@@H](O)C[C@@H]1O -0.319%
COC(=O)c1ccccc1C(=O)NCc1nc(N2CCCC2)c2cccc(C)c2n1 -2.48%
CC(C)C(=O)NC(C)c1nnc2n1CCN(Cc1cccc3ncccc13)CC2 (stereo not given) -2.92%
Cc1cnc(C(=O)N2CCOc3ccc(CN4CCCC(C(=O)c5cccnc5)C4)cc3C2)[nH]1 (stereo not given) -3.36%
COc1ccccc1-c1nc(NCc2cccs2)c2ccccc2n1 -5.15%
COc1ccc2c(c1)CCc1cnc(-n3ncc(C(=O)NCCN4CCOCC4)c3C)nc1-2 5.73%
COc1cc([C@@H]2c3cc4c(cc3[C@@H](O[C@@H]3O[C@@H]5CO[C@@H](C)O[C@H]5[C@H](O)[C@H]3O)[C@H]3COC(=O)[C@H]23)OCO4)cc(OC)c1OP(=O)(O)O -3.95%
Cn1c(=O)c(CCc2ccccc2)nc2cnc(Nc3ccccc3)nc21 -3.93%
CC(=O)Nc1ccccc1-c1nc(CNC(=O)c2ccc(Cl)cc2)c(C)o1 -2.78%
COC(=O)[C@@H]1C[C@H](NC(=O)c2ccccc2C(F)(F)F)CN1Cc1cccc(O)c1 -4.69%
CN(C)c1ccc(/C=C/c2sc3ccccc3[n+]2CCCCBr)cc1 -6.95%
COc1ccc(CN2CCC3(CCC(CNC(=O)c4ccco4)O3)CC2)cc1OC (stereo not given) 0.172%
CC(C)(C)c1ccc(OC2C=CC(C#Cc3ccccc3)OC2CO)cc1 (stereo not given) -2.6%
CC1(C)OC(C(O)(c2ccccc2)c2ccccc2)C(C(O)(c2ccccc2)c2ccccc2)O1 (stereo not given) -4.02%
CCc1nc2cc(C(=O)NCC3CCS(=O)(=O)C3)cc(NC(=O)c3ccccc3OC)c2n1C (stereo not given) -5.29%
CCCCC(=O)OCC(=O)[C@H]1[C@H](C)C[C@@H]2[C@@H]3C[C@@H](F)C4=CC(=O)C=C[C@]4(C)[C@@]3(F)[C@@H](O)C[C@@]21C -0.711%
Cc1cnc(-n2ncc(C(=O)N3CCN(C(C)C)CC3)c2-c2ccco2)nc1-c1ccc(F)cc1 -4.71%
CCC1CN(CCNC(=O)c2cccnc2C)Cc2cc(OC)ccc2O1 (stereo not given) -0.134%
O=S(O)CNc1ccc(S(=O)(=O)c2ccc(NCS(=O)O)cc2)cc1 -4.53%
COc1cc(-c2cccnc2)cc2c1OCCN(C(=O)Cc1csc(C)n1)C2 -6.23%
C[C@@H]1O[C@@H](OC[C@H]2O[C@@H](Oc3c(-c4cccc(O)c4O)oc4cc(O)cc(O)c4c3=O)[C@H](O)[C@@H](O)[C@@H]2O)[C@H](O)[C@H](O)[C@H]1O -4.32%
Cc1ccc(-c2ccnc(-n3ncc(C(=O)N(C)Cc4cccc5ncccc45)c3C3CC3)n2)o1 -4.64%
COC(=O)C(C(=O)OC)[C@@H]1CCCC(=O)C1 -5.46%
CC(=O)Nc1cc(C(=O)N2CCc3c(Cl)cccc3C2)cc2ncn(CCc3ccccn3)c12 -1.89%
COc1ccccc1C1CN(CCNC(=O)C2=CCCC2)Cc2ccccc2O1 (stereo not given) -2%

Potency, active:
C=C(C)C1CC=C(C)C(O)C1 (stereo not given) 11.2 µM
N#C/C(=C\c1ccc(O)c(O)c1)C(=O)NCc1ccccc1 25.1 µM
